Measured values taken from PubChem BioAssay AID1159580 (chemical genetic matrix, 2015).
Where “and” joins values, the source holds several entries; their conditions need not be identical. Equal entries are not always repeated. Hit rate of the full screen: of about 5,500 compounds, about 2,000 (36%) were called active. Another 18% or so got no clear call; they are omitted. No stated cut-off is given here; in the data, active means normalized growth mostly below about 0.91 (no sharp cut-off); inconclusive means no clear call, values can overlap the other calls; inactive means mostly above about 0.92. This is one part of the list.

Experiment: chemical genetic growth profiling, strain panel (AID 1159580);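 further: tested at 20 µM; growth read once vehicle control cultures reached saturation at 30 °C; 1 = growth at the plate median or of vehicle wells; lower values mean less growth of the strain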
Details: S. cerevisiae deletion strains, growth OD

Measured: normalized growth

Fc1ccc([C@@H]2CCNC[C@H]2COc2ccc3c(c2)OCO3)cc1
inactive: locus YAL013W, strain DEP1, hits give low values 1.02 | locus YAL021C, strain ccr4, hits give low values 1 | locus YAL026C, strain drs2, hits give low values 0.997 | locus YAL030W, strain snc1, hits give low values 1.01 | locus YBL061C, strain skt5, hits give low values 0.991 | locus YBR009C, strain hhf1, hits give low values 1.01 | locus YBR021W, strain FUR4, hits give low values 1.01 | locus YBR023C, strain chs3, hits give low values 1 | locus YBR171W, strain sec66, hits give low values 0.984 | locus YBR229C, strain ROT2, hits give low values 1.01 | locus YBR231C, strain swc5, hits give low values 0.992 | locus YBR279W, strain paf1, hits give low values 1 | locus YCL011C, strain gbp2, hits give low values 0.999 | locus YCL016C, strain dcc1, hits give low values 0.99 | locus YCL029C, strain bik1, hits give low values 1.02 | locus YCL061C, strain MRC1, hits give low values 0.998 | locus YCL069W, strain vba3, hits give low values 1 | locus YCR088W, strain abp1, hits give low values 1 | locus YDL005C, strain med2, hits give low values 1.01 | locus YDL035C, strain GPR1, hits give low values 1.03 | locus YDL040C, strain nat1, hits give low values 0.992 | locus YDL074C, strain BRE1, hits give low values 1.01 | locus YDL101C, strain DUN1, hits give low values 1.01 | locus YDL134C, strain PPH21, hits give low values 1 | locus YDL185W, strain tfp1, hits give low values 1.01 | locus YDL192W, strain arf1, hits give low values 1.01 | locus YDR001C, strain nth1, hits give low values 0.999 | locus YDR069C, strain doa4, hits give low values 1.01 | locus YDR101C, strain arx1, hits give low values 1 | locus YDR137W, strain rgp1, hits give low values 1.09 | locus YDR150W, strain NUM1, hits give low values 1 | locus YDR159W, strain sac3, hits give low values 1.01 | locus YDR162C, strain NBP2, hits give low values 1 | locus YDR195W, strain ref2 1.02 | locus YDR297W, strain sur2, hits give low values 0.998 | locus YDR318W, strain mcm21, hits give low values 1.02 | locus YDR334W, strain swr1, hits give low values 1.01 | locus YDR335W, strain msn5, hits give low values 1.01 | locus YDR388W, hits give low values 1 | locus YDR392W, strain spt3, hits give low values 1.02 | locus YDR502C, strain sam2, hits give low values 0.998 | locus YEL003W, strain gim4, hits give low values 1.01 | locus YEL037C, strain rad23, hits give low values 1 | locus YEL061C, strain CIN8 (second series), hits give low values 1 | locus YEL061C, strain CIN8, hits give low values 1.01 | locus YER015W, strain faa2, hits give low values 1.01 | locus YER016W, strain bim1, hits give low values 0.99 | locus YER110C, hits give low values 1.02 | locus YER111C, strain swi4, hits give low values 0.984 | locus YER155C, strain BEM2 (second series), hits give low values 1.01 | locus YER155C, strain BEM2, hits give low values 1 | locus YER167W, strain BCK2, hits give low values 1.02 | locus YFR010W, strain ubp6, hits give low values 1.03 | locus YGL078C, strain dbp3, hits give low values 0.989 | locus YGL086W, strain mad1, hits give low values 1.02 | locus YGL167C, strain pmr1, hits give low values 1 | locus YGL173C, strain kem1, hits give low values 0.986 | locus YGL227W, strain vid30, hits give low values 0.987 | locus YGL240W, strain doc1, hits give low values 0.99 | locus YGL248W, strain PDE1, hits give low values 1.01 | locus YGL253W, strain hxk2, hits give low values 0.993 | locus YGR078C, strain PAC10, hits give low values 1 | locus YGR135W, strain pre9, hits give low values 0.987 | locus YGR229C, strain SMI1, hits give low values 1 | locus YGR252W, strain gcn5, hits give low values 1.05 | locus YHR013C, strain ard1, hits give low values 0.998 | locus YHR027C, strain rpn1, hits give low values 1 | locus YHR030C, strain SLT2, hits give low values 1.01 | locus YHR079C, strain IRE1 (second series), hits give low values 1 | locus YHR079C, strain IRE1, hits give low values 1.02 | locus YHR094C, strain hxt1, hits give low values 0.999 | locus YHR129C, strain ARP1, hits give low values 1.01 | locus YHR142W, strain chs7, hits give low values 0.969 | locus YHR200W, strain rpn10, hits give low values 1.01 | locus YIL066C, strain RNR3, hits give low values 1.01 | locus YIL073C, strain SPO22, hits give low values 1.09 | locus YIL125W, strain kgd1, hits give low values 0.997 | locus YIR030C, strain dcg1, hits give low values 1 | locus YJL092W, strain hpr5, hits give low values 0.998 | locus YJL095W, strain BCK1 (second series), hits give low values 0.995 | locus YJL095W, strain BCK1, hits give low values 1.02 and 1.01 | locus YJL115W, strain asf1, hits give low values 1 | locus YJL129C, strain trk1, hits give low values 0.987 | locus YJL134W, strain LCB3, hits give low values 1.01 | locus YJL154C, strain vps35, hits give low values 1.02 | locus YJL164C, strain tpk1, hits give low values 1.01 | locus YJL166W, strain qcr8, hits give low values 1.03 | locus YJL168C, strain set2, hits give low values 1.01 | locus YJL187C, strain SWE1 (second series), hits give low values 1 | locus YJL187C, strain SWE1, hits give low values 1.01 | locus YJR043C, strain POL32, hits give low values 1.04 | locus YJR066W, strain TOR1, hits give low values 1.02
